Measured values from PubChem BioAssay.
Calls of active or inactive are those of the source. Unless noted, the rule behind the calls is not given here.

Legend:
[1] = circadian clock period modulators, cell-based, LOPAC library, luminescence reporter (AID 2774); details: circadian reporter cells, at 7 µM, actives lie on both sides;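 note: values are relative to mean of DMSO wells on each plate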
[2] = tested on: Hepatitis C virus NS3 helicase; assay: HCV NS3 helicase inhibitors, primary screen, biochemical, fluorescence polarization, LOPAC1280 library (AID 687035; in the data active = inhibition above about 37%); details: Purified HCV NS3 helicase, Cy5-dT15 ssDNA binding fluorescence polarization; stronger effect = higher value; concentration not given here
[3] = Cy5 fluorescence quenching or enhancement artefacts, artefact control for HCV NS3 helicase inhibitor project, biochemical, LOPAC1280 (AID 687037); details: Cy5-DNA-NS3h complex fluorescence interference counterscreen
[4] = sensitizers of A549 cells to miR-34 induction, primary screen, imaging, A549 dox-inducible miR-34, nuclei and caspase counts (AID 1347080;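 active = compounds whose cell count with miR-34 switched on is under 0.7 times the count with it off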); details: A549 miR-34 inducible, Hoechst nuclei count, 48 h
[5] = phospholipid biosynthesis inhibitors in animal cells, primary screen, cell-based, LOPAC library, screen 4 (AID 1347384); details: phospholipid biosynthesis inhibition screen, at 10 µM
[6] = viability rescue of complex I mutant cybrids, primary screen, cell-based, galactose medium, ATP luminescence (AID 1645843;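 active = z-score of at least 1.8 in each of two replicates, scored against plate mean and spread of sample wells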;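 note: positive z means more ATP and so rescue of galactose-driven cybrid death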); details: complex I mutant cybrid cells, 72 h, stronger effect = higher value
[7] = liver-stage malaria parasite growth inhibition, primary screen, cell-based, HepG2, luciferase luminescence, HepG2 viability (AID 624349; in the data active = parasite load remaining mostly below about 12%, no sharp cut-off; inactive = mostly above about 10%;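 note: 100% = mean of DMSO negative control wells on the same plate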); details: P. berghei liver stage in HepG2, luciferase luminescence, concentration not given here; parasite load remaining: stronger effect = lower value; viability: measured here: HepG2 viability without parasites
[8] = stronger effect = lower value, cell number ratio, induced over uninduced
[9] = measured here: relative caspase fold change +Dox/-Dox
[10] = measured here: total cells with miR-34 induction, stronger effect = lower value
[11] = measured here: total cells without miR-34 induction

COc1cc2c(CCNC(C)=O)c[nH]c2cc1O
period change [1]: -0.175 h (inactive)
inhibition [2]: -2% (inactive)
fluorescence ratio (interference) [3]: 1 (inactive)
fold change [4, 8]: 0.921 (inactive)
fold change [4, 9]: 1.6
cell count [4, 10]: 10100
cell count [4, 11]: 11000
outcome [5]: inactive
z-score [6]: -0.44 (inactive)

O=C(NOCC1CC1)c1cc(Br)c(F)c(F)c1Nc1ccc(I)cc1Cl
fold change [4, 8]: 1.16 (inactive)
fold change [4, 9]: 1.35
cell count [4, 10]: 1380
cell count [4, 11]: 1180
outcome [5]: inactive
z-score [6]: -1.36 (inactive)

CCCN(CCc1ccccc1)C1CCc2c(O)cccc2C1 (stereo not drawn)
period change [1]: 0.095 h (inactive)
inhibition [2]: -4% (inactive)
fluorescence ratio (interference) [3]: 1 (inactive)
fold change [4, 8]: 0.964 (inactive)
fold change [4, 9]: 1.22
cell count [4, 10]: 5860
cell count [4, 11]: 6070
outcome [5]: inactive
z-score [6]: -1.21 (inactive)

COc1cc(OC)cc(-c2cc3cnc(N)nc3nc2NC(=O)NC(C)(C)C)c1
fold change [4, 8]: 1.04 (inactive)
fold change [4, 9]: 2.01
cell count [4, 10]: 4510
cell count [4, 11]: 4320
outcome [5]: inactive
z-score [6]: 0.34 (inactive)

O=c1[nH]c2cc(Cl)ccc2c(O)c1-c1ccc(Oc2ccccc2)cc1
period change [1]: -0.015 h (inactive)
inhibition [2]: -2% (inactive)
fluorescence ratio (interference) [3]: 1 (inactive)
fold change [4, 8]: 1.06 (inactive)
fold change [4, 9]: 0.974
cell count [4, 10]: 10400
cell count [4, 11]: 9850
outcome [5]: inactive
z-score [6]: 0.965 (inactive)

COC(=O)C1=C(C)NC(C)=C(C(=O)OC)C1c1cccc(NC(=O)NCCCN2CCC(c3cccc(OC)c3)CC2)c1
fold change [4, 8]: 1.58 (inactive)
fold change [4, 9]: 0.349
cell count [4, 10]: 2200
cell count [4, 11]: 1390
outcome [5]: inactive
z-score [6]: -1.35 (inactive)

N#CC(C#N)=C(N)/C(C#N)=C/c1ccc(O)cc1
period change [1]: -0.025 h (inactive)
parasite load remaining [7]: 31.2% (inactive)
viability [7]: 70.9%
inhibition [2]: -2% (inactive)
fluorescence ratio (interference) [3]: 1 (inactive)
fold change [4, 8]: 0.894 (inactive)
fold change [4, 9]: 1.36
cell count [4, 10]: 8590
cell count [4, 11]: 9610
outcome [5]: inactive
z-score [6]: 0.29 (inactive)

O=C(CCSCc1ccco1)NNC(=O)N1Cc2ccccc2Oc2ccc(Cl)cc21
fold change [4, 8]: 0.969 (inactive)
fold change [4, 9]: 0.669
cell count [4, 10]: 7850
cell count [4, 11]: 8100
outcome [5]: inactive
z-score [6]: 1.58 (inactive)

Cn1c(=O)c2[nH]c(-c3ccccc3)nc2n(C)c1=O
period change [1]: 0.09 h (inactive)
inhibition [2]: -3% (inactive)
fluorescence ratio (interference) [3]: 1 (inactive)
fold change [4, 8]: 1.06 (inactive)
fold change [4, 9]: 3.05
cell count [4, 10]: 10000
cell count [4, 11]: 9510
outcome [5]: inactive
z-score [6]: 1.04 (inactive)

CN(CCCOc1ccc(Cc2ccccc2)cc1)CCC(=O)O
fold change [4, 8]: 0.994 (inactive)
fold change [4, 9]: 1.84
cell count [4, 10]: 9930
cell count [4, 11]: 9990
outcome [5]: inactive
z-score [6]: 0.275 (inactive)

CN1C2CCC1CC(OC(=O)C(O)c1ccccc1)C2 (stereo not drawn)
period change [1]: 0.16 h (inactive)
fold change [4, 8]: 1.02 (inactive)
fold change [4, 9]: 1.06
cell count [4, 10]: 10900
cell count [4, 11]: 10700
outcome [5]: inactive
z-score [6]: 0.155 (inactive)

OC1(c2ccc(Cl)cc2)CCN(Cc2c[nH]c3ccccc23)CC1
period change [1]: 0.165 h (inactive)
inhibition [2]: -8% (inactive)
fluorescence ratio (interference) [3]: 0.9 (inactive)
fold change [4, 8]: 1.01 (inactive)
fold change [4, 9]: 1.16
cell count [4, 10]: 7020
cell count [4, 11]: 6940
outcome [5]: inactive
z-score [6]: -0.735 (inactive)

CNc1ncnc2c1ncn2[C@@H]1O[C@H](CO)[C@H](O)C1O (stereo partly drawn)
period change [1]: -0.015 h (inactive)
inhibition [2]: -2% (inactive)
fluorescence ratio (interference) [3]: 1 (inactive)
fold change [4, 8]: 1.08 (inactive)
fold change [4, 9]: 1.05
cell count [4, 10]: 10300
cell count [4, 11]: 9460
outcome [5]: inactive
z-score [6]: 0.765 (inactive)

NC(C(=O)N[C@@H]1C(=O)N2C(C(=O)O)=C(Cl)CS[C@H]12)c1ccccc1 (stereo partly drawn)
period change [1]: 0.03 h (inactive)
inhibition [2]: 0% (inactive)
fluorescence ratio (interference) [3]: 1 (inactive)
fold change [4, 8]: 1.02 (inactive)
fold change [4, 9]: 2.15
cell count [4, 10]: 10500
cell count [4, 11]: 10300
outcome [5]: inactive
z-score [6]: 0.38 (inactive)

COc1ccc(C(=O)/C(Cc2cc(OC)c(OC)c(OC)c2)=C(\C(=O)O)c2ccc3c(c2)OCO3)cc1
fold change [4, 8]: 1.31 (inactive)
fold change [4, 9]: 1.24
cell count [4, 10]: 3900
cell count [4, 11]: 2980
outcome [5]: inactive
z-score [6]: -1.33 (inactive)

CCCCCCCCCC(=O)NC(CN1CCOCC1)[C@H](O)c1ccccc1 (stereo partly drawn)
period change [1]: 0.05 h (inactive)
inhibition [2]: 2% (inactive)
fluorescence ratio (interference) [3]: 1 (inactive)
fold change [4, 8]: 0.995 (inactive)
fold change [4, 9]: 1.18
cell count [4, 10]: 7040
cell count [4, 11]: 7080
outcome [5]: inactive
z-score [6]: -1.16 (inactive)

NC/C=C\C(=O)O
period change [1]: 0.03 h (inactive)
inhibition [2]: -3% (inactive)
fluorescence ratio (interference) [3]: 1 (inactive)
fold change [4, 8]: 1.03 (inactive)
fold change [4, 9]: 1.8
cell count [4, 10]: 9360
cell count [4, 11]: 9050
outcome [5]: inactive
z-score [6]: -1.38 (inactive)

CSc1nc(N)c2ncn([C@@H]3O[C@H](COP(=O)(O)OP(=O)(O)OP(=O)(O)O)[C@H](O)C3O)c2n1 (stereo partly drawn)
period change [1]: -0.07 h (inactive)
inhibition [2]: 41% (active)
fluorescence ratio (interference) [3]: 1 (inactive)
fold change [4, 8]: 0.981 (inactive)
fold change [4, 9]: 2.88
cell count [4, 10]: 9690
cell count [4, 11]: 9880
outcome [5]: inactive
z-score [6]: 1.04 (inactive)

O=C(Nc1ccc2[nH]ncc2c1)C1CCC1
fold change [4, 8]: 1.01 (inactive)
fold change [4, 9]: 1.17
cell count [4, 10]: 9900
cell count [4, 11]: 9790
outcome [5]: inactive
z-score [6]: 0.43 (inactive)

CN1CCc2ccccc2Cc2[nH]c3ccccc3c2CC1
period change [1]: -0.08 h (inactive)
inhibition [2]: -2% (inactive)
fluorescence ratio (interference) [3]: 1 (inactive)
fold change [4, 8]: 1.04 (inactive)
fold change [4, 9]: 0.882
cell count [4, 10]: 9860
cell count [4, 11]: 9460
outcome [5]: inactive
z-score [6]: -0.35 (inactive)

COc1ccccc1N1CCN(CCCNc2c(C)c(=O)n(C)c(=O)n2C)CC1
period change [1]: -0.1 h (inactive)
inhibition [2]: -5% (inactive)
fluorescence ratio (interference) [3]: 1 (inactive)
fold change [4, 8]: 0.886 (inactive)
fold change [4, 9]: 2.76
cell count [4, 10]: 8920
cell count [4, 11]: 10100
outcome [5]: inactive
z-score [6]: 0.025 (inactive)
